Experiment in all cases: DAPPL (digital affinity profiling via proximity ligation, sequencing); 10 mM Tris-HCl pH 7.5, 50 mM NaCl, 1 mM DTT, 4% glycerol, room temperature, 30 min; GST-TFs on glutathione beads, 16-mer random dsDNA library, 0.1% formaldehyde crosslink after washing; high values mean tight binding
Common to all, as to conditions: protein: recombinant; tags: N-terminal GST; dsDNA, one strand shown

The target in one test is T1, FEV (Homo sapiens, UniProt Q99581 1-238).
T1 sequence: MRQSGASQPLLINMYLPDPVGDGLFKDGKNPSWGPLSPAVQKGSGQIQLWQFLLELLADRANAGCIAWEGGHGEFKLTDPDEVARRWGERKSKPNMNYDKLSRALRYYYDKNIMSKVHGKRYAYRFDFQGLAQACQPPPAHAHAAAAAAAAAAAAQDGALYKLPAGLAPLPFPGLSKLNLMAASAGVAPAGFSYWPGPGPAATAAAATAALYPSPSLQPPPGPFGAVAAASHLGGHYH
In outline:
(§1)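 In yeast, human transcription factors were expressed with a GST fusion, then pulled down on glutathione beads and given DNA barcodes. Pooled with a tag-only sample, they were exposed to 200 nmole of a 16-mer random double-stranded DNA library (Tris/NaCl/DTT/glycerol buffer, room temperature, 30 min), washed, crosslinked with 0.1% formaldehyde, proximity-ligated using BsaI/T4 ligase for 1 h at 37 °C, PCR-amplified and read on an Illumina NextSeq500. Each hexamer's frequency of reads for a factor, divided by the matching frequency for the tag-only sample, gives the binding signal.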

The target of the next test is ETV5 (Homo sapiens, UniProt P41161 1-510). In outline: as §1
Chain of ETV5 (P41161 whole entry): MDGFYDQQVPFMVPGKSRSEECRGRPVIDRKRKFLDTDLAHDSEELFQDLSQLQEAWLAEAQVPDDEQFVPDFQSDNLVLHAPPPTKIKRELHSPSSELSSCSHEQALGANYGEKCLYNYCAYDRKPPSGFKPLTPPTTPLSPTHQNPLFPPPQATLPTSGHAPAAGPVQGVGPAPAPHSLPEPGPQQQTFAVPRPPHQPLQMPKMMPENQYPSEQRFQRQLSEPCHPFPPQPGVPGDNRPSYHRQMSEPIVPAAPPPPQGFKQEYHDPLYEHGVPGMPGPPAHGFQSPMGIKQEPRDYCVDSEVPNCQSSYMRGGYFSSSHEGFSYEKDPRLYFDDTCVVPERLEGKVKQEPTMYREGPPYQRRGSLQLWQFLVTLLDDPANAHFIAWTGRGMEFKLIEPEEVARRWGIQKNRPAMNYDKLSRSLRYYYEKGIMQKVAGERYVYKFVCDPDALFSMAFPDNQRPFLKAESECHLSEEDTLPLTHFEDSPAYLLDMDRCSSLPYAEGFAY
In a further test the target is T2, SPIC (Homo sapiens, UniProt Q8N5J4 1-248).
T2 sequence: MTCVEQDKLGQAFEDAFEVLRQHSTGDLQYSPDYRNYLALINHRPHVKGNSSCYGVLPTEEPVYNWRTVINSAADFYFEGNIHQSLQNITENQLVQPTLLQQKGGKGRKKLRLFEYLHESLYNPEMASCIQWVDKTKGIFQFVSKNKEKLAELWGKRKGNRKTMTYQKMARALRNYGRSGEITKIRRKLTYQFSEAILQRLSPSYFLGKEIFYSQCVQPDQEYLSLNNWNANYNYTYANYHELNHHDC
In outline: as §1

For another test, the target named is ELF4 (Homo sapiens, UniProt Q99607 1-663). In outline:
as §1

Another test deals with T3, ELK4 (Homo sapiens, UniProt P28324-2 1-405).
T3 sequence: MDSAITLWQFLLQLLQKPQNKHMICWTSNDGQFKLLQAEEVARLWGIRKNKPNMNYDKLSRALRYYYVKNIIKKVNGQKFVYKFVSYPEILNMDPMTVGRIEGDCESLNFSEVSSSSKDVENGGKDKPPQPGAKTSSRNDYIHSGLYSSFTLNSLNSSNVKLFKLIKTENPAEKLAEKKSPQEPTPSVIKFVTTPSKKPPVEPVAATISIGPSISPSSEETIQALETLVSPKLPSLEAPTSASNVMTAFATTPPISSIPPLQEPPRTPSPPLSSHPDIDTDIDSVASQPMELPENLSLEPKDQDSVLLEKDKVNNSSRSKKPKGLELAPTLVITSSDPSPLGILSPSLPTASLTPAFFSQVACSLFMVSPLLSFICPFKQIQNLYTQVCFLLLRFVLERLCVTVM
In outline:
as §1

In the next test the target is T4, ETV2 (Homo sapiens, UniProt O00321 1-342).
T4 sequence: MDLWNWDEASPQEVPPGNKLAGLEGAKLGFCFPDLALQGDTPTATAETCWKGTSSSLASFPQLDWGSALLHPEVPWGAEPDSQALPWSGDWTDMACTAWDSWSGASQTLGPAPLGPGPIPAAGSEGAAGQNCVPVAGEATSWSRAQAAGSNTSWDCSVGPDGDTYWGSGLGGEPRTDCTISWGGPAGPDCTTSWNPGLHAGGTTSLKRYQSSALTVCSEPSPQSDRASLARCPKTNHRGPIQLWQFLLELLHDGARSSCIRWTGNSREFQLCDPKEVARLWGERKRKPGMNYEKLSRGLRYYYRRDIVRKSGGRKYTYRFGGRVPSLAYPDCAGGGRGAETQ
In outline: as §1

In a further test the target is T5, ELF3 (Homo sapiens, UniProt P78545 1-371).
T5 sequence: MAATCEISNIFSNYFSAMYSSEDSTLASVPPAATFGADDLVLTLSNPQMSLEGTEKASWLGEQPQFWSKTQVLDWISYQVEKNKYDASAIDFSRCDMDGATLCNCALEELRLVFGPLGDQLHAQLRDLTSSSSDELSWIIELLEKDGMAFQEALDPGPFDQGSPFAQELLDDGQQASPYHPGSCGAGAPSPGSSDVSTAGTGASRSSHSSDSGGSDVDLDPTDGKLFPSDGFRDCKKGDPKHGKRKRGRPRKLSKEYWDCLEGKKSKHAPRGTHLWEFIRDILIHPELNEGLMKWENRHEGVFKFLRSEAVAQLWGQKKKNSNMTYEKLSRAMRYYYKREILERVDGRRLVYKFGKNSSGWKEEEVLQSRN
In outline: as §1

A further test has as its target ETV1 (Homo sapiens, UniProt P50549 1-477). In outline:
as §1

Chain of ETV1 (P50549 whole entry): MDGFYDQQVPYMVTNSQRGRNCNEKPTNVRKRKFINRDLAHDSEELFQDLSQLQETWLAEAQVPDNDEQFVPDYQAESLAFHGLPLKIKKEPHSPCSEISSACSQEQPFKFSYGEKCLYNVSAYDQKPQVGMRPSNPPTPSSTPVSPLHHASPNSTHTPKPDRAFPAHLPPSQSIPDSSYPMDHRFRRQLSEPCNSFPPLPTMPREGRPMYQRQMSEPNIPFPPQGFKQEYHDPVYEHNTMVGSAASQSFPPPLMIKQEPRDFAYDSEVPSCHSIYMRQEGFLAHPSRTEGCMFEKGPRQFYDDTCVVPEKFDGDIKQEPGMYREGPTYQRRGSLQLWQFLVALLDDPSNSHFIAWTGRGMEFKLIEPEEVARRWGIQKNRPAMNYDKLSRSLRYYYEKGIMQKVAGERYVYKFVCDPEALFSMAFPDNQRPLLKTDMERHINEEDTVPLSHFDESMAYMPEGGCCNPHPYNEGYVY
Chain of ELF4 (Q99607 whole entry): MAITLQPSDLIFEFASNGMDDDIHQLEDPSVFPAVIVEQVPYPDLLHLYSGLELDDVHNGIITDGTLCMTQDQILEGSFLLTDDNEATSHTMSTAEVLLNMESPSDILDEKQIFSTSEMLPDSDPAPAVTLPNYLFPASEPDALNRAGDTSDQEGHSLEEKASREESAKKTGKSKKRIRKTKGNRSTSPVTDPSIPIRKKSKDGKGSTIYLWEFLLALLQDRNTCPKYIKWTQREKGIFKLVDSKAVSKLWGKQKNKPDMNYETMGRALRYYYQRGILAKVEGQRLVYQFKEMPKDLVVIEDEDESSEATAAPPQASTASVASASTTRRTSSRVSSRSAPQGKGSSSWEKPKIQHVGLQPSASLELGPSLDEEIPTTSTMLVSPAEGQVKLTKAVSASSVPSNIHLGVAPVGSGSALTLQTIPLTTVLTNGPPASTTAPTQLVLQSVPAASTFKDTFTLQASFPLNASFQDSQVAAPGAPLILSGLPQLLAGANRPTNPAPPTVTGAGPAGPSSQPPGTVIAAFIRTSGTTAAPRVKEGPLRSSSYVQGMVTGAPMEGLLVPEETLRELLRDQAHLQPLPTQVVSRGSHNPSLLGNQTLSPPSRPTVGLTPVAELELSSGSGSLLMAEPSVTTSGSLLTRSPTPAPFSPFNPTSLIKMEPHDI

CACCTC: the binding signal with FEV was 1.11 fold enrichment (6-mer frequency, TF over GST control); with ETV5, 1.13 fold enrichment (6-mer frequency, TF over GST control); with SPIC, 1.22 fold enrichment (6-mer frequency, TF over GST control); with ELF4 it was 1.23 fold enrichment (6-mer frequency, TF over GST control); in the test with ELK4, 1.14 fold enrichment (6-mer frequency, TF over GST control); with ETV2 it was 1.2 fold enrichment (6-mer frequency, TF over GST control). The binding signal with ELF3 is 1.1 fold enrichment (6-mer frequency, TF over GST control); with ETV1, 1.19 fold enrichment (6-mer frequency, TF over GST control).

Turning to AACCAC, the binding signal is 1.2 fold enrichment (6-mer frequency, TF over GST control) with FEV; 1.17 fold enrichment (6-mer frequency, TF over GST control) with ETV5; 1.25 fold enrichment (6-mer frequency, TF over GST control) in the test with SPIC; 1.26 fold enrichment (6-mer frequency, TF over GST control) with ELF4; 1.26 fold enrichment (6-mer frequency, TF over GST control) in the test with ELK4; 1.05 fold enrichment (6-mer frequency, TF over GST control) with ETV2. The binding signal with ELF3 is 1.21 fold enrichment (6-mer frequency, TF over GST control); in the test with ETV1, 1.17 fold enrichment (6-mer frequency, TF over GST control).

As to CGACAC, the binding signal with FEV was 1.21 fold enrichment (6-mer frequency, TF over GST control); with ETV5 it was 1.13 fold enrichment (6-mer frequency, TF over GST control); with SPIC, 1.15 fold enrichment (6-mer frequency, TF over GST control); with ELF4, 1.21 fold enrichment (6-mer frequency, TF over GST control); with ELK4 it was 1.14 fold enrichment (6-mer frequency, TF over GST control); in the test with ETV2, 1.15 fold enrichment (6-mer frequency, TF over GST control). Also, the binding signal is 1.04 fold enrichment (6-mer frequency, TF over GST control) in the test with ELF3 and 1.16 fold enrichment (6-mer frequency, TF over GST control) in the test with ETV1.

Regarding GCGTCC, the binding signal with FEV is 1.36 fold enrichment (6-mer frequency, TF over GST control); with ETV5 it was 1.16 fold enrichment (6-mer frequency, TF over GST control); with SPIC, 1.23 fold enrichment (6-mer frequency, TF over GST control); with ELF4 it was 1.2 fold enrichment (6-mer frequency, TF over GST control); with ELK4 it was 1.25 fold enrichment (6-mer frequency, TF over GST control); with ETV2 it was 1.08 fold enrichment (6-mer frequency, TF over GST control). Further, the binding signal is 1.37 fold enrichment (6-mer frequency, TF over GST control) in the test with ELF3 and 1.26 fold enrichment (6-mer frequency, TF over GST control) with ETV1.

In the case of ACATCA, the binding signal was 1.17 fold enrichment (6-mer frequency, TF over GST control) in the test with FEV; 1.17 fold enrichment (6-mer frequency, TF over GST control) with ETV5; 1.13 fold enrichment (6-mer frequency, TF over GST control) in the test with SPIC; 1.19 fold enrichment (6-mer frequency, TF over GST control) with ELF4; 1.14 fold enrichment (6-mer frequency, TF over GST control) with ELK4; 1.22 fold enrichment (6-mer frequency, TF over GST control) in the test with ETV2. The binding signal with ELF3 is 1.15 fold enrichment (6-mer frequency, TF over GST control); with ETV1, 1.15 fold enrichment (6-mer frequency, TF over GST control).

For the sequence AGGAAG, the binding signal with FEV is 1.24 fold enrichment (6-mer frequency, TF over GST control); with ETV5, 1.44 fold enrichment (6-mer frequency, TF over GST control); with SPIC, 1.51 fold enrichment (6-mer frequency, TF over GST control); with ELF4, 1.21 fold enrichment (6-mer frequency, TF over GST control); in the test with ELK4 it was 1.11 fold enrichment (6-mer frequency, TF over GST control); in the test with ETV2, 1.4 fold enrichment (6-mer frequency, TF over GST control). The binding signal was 1.52 fold enrichment (6-mer frequency, TF over GST control) in the test with ELF3 and 1.5 fold enrichment (6-mer frequency, TF over GST control) in the test with ETV1.

With GCGACC, the binding signal in the test with FEV was 1.19 fold enrichment (6-mer frequency, TF over GST control); with ETV5, 1.09 fold enrichment (6-mer frequency, TF over GST control); with SPIC, 1.2 fold enrichment (6-mer frequency, TF over GST control); with ELF4, 1.25 fold enrichment (6-mer frequency, TF over GST control); with ELK4 it was 1.03 fold enrichment (6-mer frequency, TF over GST control); with ETV2, 1.26 fold enrichment (6-mer frequency, TF over GST control). Moreover, the binding signal in the test with ELF3 was 1.08 fold enrichment (6-mer frequency, TF over GST control); in the test with ETV1, 1.06 fold enrichment (6-mer frequency, TF over GST control).

The values are drawn from article PMC7862700, “An all-to-all approach to the identification of sequence-specific readers for epigenetic DNA modifications on cytosine”.
